Compound activity deposited in PubChem by National Center for Advancing Translational Sciences (NCATS).
JMJD2A Tudor inh = JMJD2A Tudor domain (human) inhibition; O75164; AlphaScreen JMJD2A-Tudor / H3K4me3 peptide binding; Potency, µM (series often up to 114 µM), for the others: at the top dose activity change, negative = inhibition, most hits filed as inhibitors; actives 4.4% (n = 390,000); also: % is scaled to controls: 0 for no effect and ±100 for the full control effect; nearly all actives have a fitted effect of over 50% in size
Sfp PPTase inh = Sfp phosphopantetheinyl transferase inhibition | actives 3.5% (n = 310,000) | AID 1490 | Biochemical Sfp PPTase activity, qHTS | Potency, µM, for the others: largest response in the series, negative = inhibition, hits mostly inhibitors;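 also: the enzyme is Sfp with the accession as filed and its product quenches rhodamine fluorescence; 0% = enzyme reaction without inhibitor and -100% = no enzyme wells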
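Reaction rates are the 30-min fluorescence difference (ex 525, em 598 nm) in wells containing 15 nM Sfp, 5 uM rhodamine-CoA and 12.5 uM BHQ-2-YbbR at pH 7.6 with 10 mM MgCl2.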
G9a block = G9a (human) methyltransferase inhibition; Potency, µM (series often up to 102 µM), for inactives: at the top dose activity, negative = inhibition, actives largely listed as inhibitors; actives 8.8% (n = 350,000); Q96KQ7; AID 504332; G9a H3K9 monomethylation, AlphaScreen, 2 h; also: % is scaled to controls: 0 for no effect and ±100 for the full control effect; nearly all actives have a fitted effect of over 75% in size
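Methyltransferase reactions run at room temperature for 2 h (20 nM enzyme, 500 nM biotin-H3K9 peptide, 20 uM SAM) after a 15 min compound preincubation; product detected by AlphaScreen beads and anti-H3K9me1 antibody.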
BAZ2B inh = BAZ2B (human) inhibition; Q9UIF8; AlphaScreen BAZ2B-H3K14Ac peptide displacement; Potency, µM (doses to about 114 µM), for inactives: top-dose activity change, negative = inhibition, actives largely listed as inhibitors; actives 4.4% (n = 360,000); AID 504333; also: % is scaled to controls: 0 for no effect and ±100 for the full control effect; nearly all actives have a fitted effect of over 60% in size
Target sequence (Q9UIF8 whole entry, looked up): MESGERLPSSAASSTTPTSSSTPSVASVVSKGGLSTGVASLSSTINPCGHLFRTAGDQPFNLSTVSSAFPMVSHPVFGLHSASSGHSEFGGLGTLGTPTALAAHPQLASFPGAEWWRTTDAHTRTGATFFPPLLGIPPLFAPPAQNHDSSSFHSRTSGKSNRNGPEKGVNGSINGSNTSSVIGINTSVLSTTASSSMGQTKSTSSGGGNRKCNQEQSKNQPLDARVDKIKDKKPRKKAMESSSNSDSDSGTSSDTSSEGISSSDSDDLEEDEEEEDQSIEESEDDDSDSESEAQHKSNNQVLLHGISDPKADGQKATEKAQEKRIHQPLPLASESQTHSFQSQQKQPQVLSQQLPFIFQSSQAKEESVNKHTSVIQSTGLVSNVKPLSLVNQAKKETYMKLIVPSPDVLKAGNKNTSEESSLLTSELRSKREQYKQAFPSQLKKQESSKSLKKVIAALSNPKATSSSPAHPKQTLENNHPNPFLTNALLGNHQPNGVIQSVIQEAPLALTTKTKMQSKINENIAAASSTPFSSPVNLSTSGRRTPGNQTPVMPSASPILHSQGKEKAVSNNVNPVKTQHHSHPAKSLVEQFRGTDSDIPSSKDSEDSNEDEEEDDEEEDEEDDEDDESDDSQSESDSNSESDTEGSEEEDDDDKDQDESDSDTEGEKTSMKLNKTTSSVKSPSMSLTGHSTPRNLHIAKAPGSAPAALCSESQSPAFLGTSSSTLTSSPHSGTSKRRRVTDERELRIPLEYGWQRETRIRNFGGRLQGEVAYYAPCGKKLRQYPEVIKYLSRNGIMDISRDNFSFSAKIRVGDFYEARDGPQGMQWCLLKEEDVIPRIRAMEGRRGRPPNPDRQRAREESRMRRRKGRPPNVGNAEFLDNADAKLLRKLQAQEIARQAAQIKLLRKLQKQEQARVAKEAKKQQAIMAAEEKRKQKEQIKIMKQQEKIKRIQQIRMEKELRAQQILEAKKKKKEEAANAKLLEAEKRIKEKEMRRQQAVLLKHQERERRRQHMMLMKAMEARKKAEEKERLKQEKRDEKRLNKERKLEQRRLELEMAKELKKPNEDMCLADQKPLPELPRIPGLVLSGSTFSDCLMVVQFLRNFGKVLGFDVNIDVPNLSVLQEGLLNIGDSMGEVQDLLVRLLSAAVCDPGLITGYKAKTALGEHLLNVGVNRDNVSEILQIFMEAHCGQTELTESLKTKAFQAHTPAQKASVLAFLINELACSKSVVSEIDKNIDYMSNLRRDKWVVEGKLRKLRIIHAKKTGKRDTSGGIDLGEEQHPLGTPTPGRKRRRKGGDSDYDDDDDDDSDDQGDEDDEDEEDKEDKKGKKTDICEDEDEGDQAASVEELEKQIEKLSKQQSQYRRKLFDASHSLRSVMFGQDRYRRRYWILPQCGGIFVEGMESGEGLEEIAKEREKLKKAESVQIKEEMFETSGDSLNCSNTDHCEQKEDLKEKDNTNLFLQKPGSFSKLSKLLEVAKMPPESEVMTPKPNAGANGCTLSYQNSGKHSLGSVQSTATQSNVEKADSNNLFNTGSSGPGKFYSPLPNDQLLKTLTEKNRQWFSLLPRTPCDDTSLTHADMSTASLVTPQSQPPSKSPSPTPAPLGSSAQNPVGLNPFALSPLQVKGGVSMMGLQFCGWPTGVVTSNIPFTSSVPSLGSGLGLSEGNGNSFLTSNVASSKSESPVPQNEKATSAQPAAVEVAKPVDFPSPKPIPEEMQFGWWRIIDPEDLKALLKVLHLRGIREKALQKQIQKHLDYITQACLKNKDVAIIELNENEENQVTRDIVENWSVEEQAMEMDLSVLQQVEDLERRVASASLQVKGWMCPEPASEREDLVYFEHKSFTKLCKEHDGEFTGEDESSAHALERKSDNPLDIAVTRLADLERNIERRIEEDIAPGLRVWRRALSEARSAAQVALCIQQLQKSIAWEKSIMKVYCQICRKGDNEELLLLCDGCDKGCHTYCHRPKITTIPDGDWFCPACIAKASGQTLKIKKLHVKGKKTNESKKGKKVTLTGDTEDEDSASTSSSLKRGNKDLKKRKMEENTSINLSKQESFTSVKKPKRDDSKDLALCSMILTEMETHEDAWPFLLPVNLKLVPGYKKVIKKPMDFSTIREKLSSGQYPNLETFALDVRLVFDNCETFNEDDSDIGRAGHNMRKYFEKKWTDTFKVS
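Multi-concentration screen (max 110 uM) measuring displacement of acetylated histone H3 peptide from BAZ2B by AlphaScreen, using 50 nM protein, 50 nM peptide and 10 ug/mL streptavidin donor plus Ni-chelate acceptor beads.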
HP1b binding inh = blocks HP1-beta chromodomain binding to methylated histone tails; AlphaScreen HP1-beta / biotin-H3K9me3 peptide binding; Potency, µM (highest dose often 114 µM), for the others: at the highest dose activity change, negative = inhibition, usual class: inhibitors; actives 0.56% (n = 390,000); AID 540317; also: nearly all actives have a fitted effect of over 70% in size
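HP1-beta protein (50 nM final) preincubated 30 min at room temperature with biotinylated H3(1-18)K9me3 peptide (50 nM) in PBS pH 7.4, 0.01% Tween-20, then compound added for 30 min. AlphaScreen streptavidin donor/nickel chelate acceptor beads (10 ug/mL final), 30 min dark, luminescence read.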
* = called active by the depositor; [ ] = another dose, or the depositor's remark. Hits are enriched below; roughly 12% of the tested compounds scored in any of these assays. Calls follow the shape of the dose curve; as a rule, active = well fitted curve in the direction sought with a large enough effect; inconclusive = small, poorly fitted or top-dose-only effect, or another doubt; inactive = no such curve, though single readings can be large; an effect the other way counts as inactive or inconclusive. Potency is read from the fitted curve at half-maximal effect.

Results for COc1ccc2[nH]cc(CCNc3cc(-c4ccccc4C(F)(F)F)ncn3)c2c1 ?
Sfp PPTase inh: 79.4µM*

What do the screens show for `COc1cc([N+](=O)[O-])ccc1NC(=O)c1nc2ccccc2n(C)c1=O`?
JMJD2A Tudor inh: 0.0%; G9a block: -3.9%[59 µM]; BAZ2B inh: -2.1%; HP1b binding inh: 29.0%

How did O=C(c1ccc(N2CCCC2=O)cc1)N1CCOCC1 do in these assays?
JMJD2A Tudor inh: -8.2%; Sfp PPTase inh: 21.7%; G9a block: -12.1%; BAZ2B inh: -5.0%; HP1b binding inh: 36.0%

Results for COc1ccc(OC)c(C2/C(=C(/O)c3ccccc3)C(=O)C(=O)N2Cc2ccco2)c1 (centres undefined) ?
JMJD2A Tudor inh: -8.7%; Sfp PPTase inh: 1.6%; G9a block: -3.8%[59 µM]; BAZ2B inh: -10.2%; HP1b binding inh: 41.7%

How did O=C(CNC(=O)c1ccc(Cl)cc1)Nc1ccc(S(=O)(=O)Nc2ncccn2)cc1 do in these assays?
JMJD2A Tudor inh: -4.8%; Sfp PPTase inh: -4.8%; G9a block: 22.4µM*; BAZ2B inh: inconclusive; HP1b binding inh: 22.7%

What do the screens show for `Cc1cccc(Cn2cc(C(=O)Nc3cc(F)ccc3F)ccc2=O)c1`?
JMJD2A Tudor inh: 9.4%; G9a block: 0.6%[59 µM]; BAZ2B inh: 2.4%; HP1b binding inh: 28.9%[57 µM]

Results for CS(=O)(=O)N1CCN(c2ccc([N+](=O)[O-])c(NCCN3CCOCC3)c2)CC1 ?
JMJD2A Tudor inh: -13.9%; Sfp PPTase inh: 17.9%; G9a block: 3.0%[59 µM]; BAZ2B inh: 7.9%; HP1b binding inh: 1.7%

How did NC(=O)NNc1ncc(C(F)(F)F)cc1Cl do in these assays?
JMJD2A Tudor inh: -10.9%; Sfp PPTase inh: 50.1µM*; G9a block: inconclusive; BAZ2B inh: 2.8%; HP1b binding inh: 10.2%

How did COc1ccc(C(=O)NCCCCCC(=O)N/N=C/c2ccco2)cc1OC do in these assays?
JMJD2A Tudor inh: -14.3%; Sfp PPTase inh: -5.2%; G9a block: -8.1%; BAZ2B inh: 1.0%; HP1b binding inh: 19.2%

Results for O=C(CSc1nc2ccccc2n1CCc1ccccc1)NC1CCS(=O)(=O)C1 (centres undefined) ?
JMJD2A Tudor inh: -7.0%; Sfp PPTase inh: inconclusive; G9a block: 2µM*; BAZ2B inh: -4.7%; HP1b binding inh: 42.4%

How did O=C(CN(c1ccccc1)S(=O)(=O)c1ccccc1)NCCSCc1ccco1 do in these assays?
JMJD2A Tudor inh: 56.2µM*; Sfp PPTase inh: -19.7%; G9a block: inconclusive; BAZ2B inh: 50.1µM*; HP1b binding inh: -16.3%

Results for CC(=O)c1ccc(NC(=O)c2sc(-n3nc(C)c(Cc4ccc5c(c4)OCO5)c3C)nc2C)cc1 ?
JMJD2A Tudor inh: 79.4µM*; G9a block: -17.1%[59 µM]; BAZ2B inh: -31.1%; HP1b binding inh: 12.0%

Results for O=C(CSc1nncc2ccccc12)Nc1ccc(F)cc1 ?
JMJD2A Tudor inh: -15.0%; Sfp PPTase inh: 8.2%; G9a block: 18.3%; BAZ2B inh: 11.2%; HP1b binding inh: -8.3%

How did O=C1COc2ccc(-c3csc(NCC4CCCO4)n3)cc2N1 (centres undefined) do in these assays?
JMJD2A Tudor inh: -32.8%; Sfp PPTase inh: -18.5%; G9a block: inconclusive; BAZ2B inh: -36.2%; HP1b binding inh: -0.1%

Results for Cc1ccc2c(Cl)cc(Cl)c(OCC(=O)Nc3ccc(C)c(S(=O)(=O)N(C)C)c3)c2n1 ?
Sfp PPTase inh: 3.9%; G9a block: 22.5%; BAZ2B inh: -5.2%

What do the screens show for `CCc1ccc(C(C)NC(=O)c2ccncc2)cc1` (centres undefined)?
JMJD2A Tudor inh: -16.4%; Sfp PPTase inh: -3.4%; BAZ2B inh: 1.8%; HP1b binding inh: 37.8%

What do the screens show for `O=C(N/N=C/c1cccc([N+](=O)[O-])c1)C1COc2ccccc2O1` (centres undefined)?
JMJD2A Tudor inh: 0.0%[11.4 µM]; Sfp PPTase inh: -1.6%; G9a block: -37.4%; BAZ2B inh: 10.0%; HP1b binding inh: 24.9%

Results for CCCCNS(=O)(=O)c1ccc(N2CCCCS2(=O)=O)cc1 ?
JMJD2A Tudor inh: -11.6%; G9a block: -2.5%[59 µM]; BAZ2B inh: -3.3%; HP1b binding inh: -3.1%

How did CCCC1Nc2ccc(C(=O)O)cc2C2C=CCC12 (centres undefined) do in these assays?
JMJD2A Tudor inh: 56.2µM*; Sfp PPTase inh: inconclusive; G9a block: inconclusive; BAZ2B inh: 44.7µM*; HP1b binding inh: -16.8%

How did CC(C)c1nc(=S)n(-c2ccccc2)[nH]1 do in these assays?
JMJD2A Tudor inh: 6.31µM*; Sfp PPTase inh: 6.4%; G9a block: 10µM*; BAZ2B inh: -0.1%; HP1b binding inh: 21.8%

Results for CC(=O)Nc1ccc(S(=O)(=O)NCCC(=O)OCC(=O)N2CCN(C(=O)c3ccco3)CC2)cc1 ?
JMJD2A Tudor inh: -29.4%; Sfp PPTase inh: 12.9%; BAZ2B inh: 50.1µM*; HP1b binding inh: 7.4%

How did COc1ccc(NC(=O)C2CCN(S(C)(=O)=O)CC2)c(OC)c1 do in these assays?
JMJD2A Tudor inh: -14.4%; Sfp PPTase inh: 3.8%; G9a block: 89.1µM*; BAZ2B inh: -12.0%; HP1b binding inh: 37.7%

Results for CN(C)c1ccc(Nc2nc(N)c3ccccc3n2)cc1 ?
JMJD2A Tudor inh: 39.8µM*; Sfp PPTase inh: 25.1µM*; G9a block: 10µM*; BAZ2B inh: 14.1µM*; HP1b binding inh: 31.6µM*

Results for COc1ccc(N(C)S(=O)(=O)c2cccc(C(=O)NC3=NCCS3)c2)cc1 ?
JMJD2A Tudor inh: -14.3%; Sfp PPTase inh: 5.9%; G9a block: 70.8µM*; BAZ2B inh: 13.5%; HP1b binding inh: 16.5%

Results for Cc1cc(C)c(NC(=O)CN(CC(=O)O)CC(=O)O)c(C)c1Br ?
Sfp PPTase inh: 30.3%; G9a block: 3.7%[2.33 µM]

What do the screens show for `COc1ccc(-n2c(=O)/c(=C\c3cccs3)s/c2=C(/C#N)C(=O)N2CCN(C)CC2)cc1`?
JMJD2A Tudor inh: -12.8%; Sfp PPTase inh: 4.9%; G9a block: 50.1µM*; BAZ2B inh: -18.2%; HP1b binding inh: 25.9%

What do the screens show for `O=C(Nc1cc(C(F)(F)F)ccc1-n1cncn1)c1cn2ccccc2n1`?
JMJD2A Tudor inh: -28.9%; HP1b binding inh: 14.0%

What do the screens show for `CCCCCCNC(=O)n1cc(F)c(=O)[nH]c1=O`?
Sfp PPTase inh: 24.5%; G9a block: -31.6%[2.33 µM]

How did Cc1ccc(/C=c2\sc3nc(-c4ccco4)nn3c2=O)o1 do in these assays?
JMJD2A Tudor inh: -15.8%[11.4 µM]; Sfp PPTase inh: 25.1µM*; G9a block: 17.8µM*; BAZ2B inh: 50.1µM*; HP1b binding inh: 22.4µM*

How did CCCCCCN1C=CC=C/C1=C/C=C(C#N)C#N do in these assays?
JMJD2A Tudor inh: inconclusive; Sfp PPTase inh: inconclusive; G9a block: 44.7µM*; BAZ2B inh: 25.1µM*; HP1b binding inh: -22.6%
